Screening results (PubChem BioAssay)
Sampled rows, rich in hits. Any-hit rate of the full collection: about 2.1%.
aSyn yeast inh: inhibitors of alpha-synuclein toxicity in yeast | 370,000 compounds, 0.14% hits | Potency, µM (series often up to 46.1 µM), most hits filed as activators | Yeast expressing alpha-synuclein, growth rescue, BacTiter-Glo, 24 h; further: nearly all actives have a fitted effect of over 65% in size
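Readout is rescue of growth in alpha-synuclein-expressing yeast, so inhibitors of toxicity appear as activators. Growth after 24 hr at 30 deg C in galactose medium is quantified by luminescence.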
TDP43 rescue: inhibitors of TDP-43 toxicity in yeast | TDP-43 expressing yeast growth rescue, BacTiter-Glo, 24 h | Potency, µM (titrated, usually from 46.1 µM), usual class: activators | 410,000 compounds, 1.8% hits | AID 652104; further: nearly all actives have a fitted effect of over 50% in size
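Growth rescue of TDP-43-toxic yeast measured as ATP luminescence (BacTiter-Glo). Cells grown to mid-log in raffinose, induced in galactose at OD600=0.02, exposed to compound 24 hr at 30 deg C.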
Abeta rescue: A-beta toxicity reversal in yeast. yeast expressing A-beta42, growth rescue, OD600, 48 h; response scale: 0% DMSO, 100% iron-clioquinol control. Potency, µM (highest dose often 46.1 µM), most hits filed as activators. 410,000 compounds, 0.063% hits. AID 1347071; further: nearly all actives have a fitted effect of over 55% in size
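Growth rescue measured by 600 nm absorbance after 48 h yeast culture at 30 C with compound. Values normalized between DMSO and an equimolar ferric chloride plus clioquinol control.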
FUS suppressor: rescues growth of FUS-expressing yeast; S. cerevisiae FUS-expressing, growth rescue, OD600, 24 h; Potency, µM (highest dose often 76.6 µM), usual class: activators; 390,000 compounds, 0.24% hits; further: nearly all actives have a fitted effect of over 55% in size
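Toxicity suppression screen in FUS-yeast. Cells induced with 2% galactose, starting OD 0.005, treated 24hr at 30C with compounds at multiple final concentrations; growth by OD600.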
Of the large screens only hits and unclear results are named; the others gave an inactive call. The call rests on the fitted dose curve; in most records, active means well fitted curve in the direction sought with a large enough effect; inconclusive means small, poorly fitted or top-dose-only effect, or another doubt; inactive means no such curve, though single readings can be large; an effect the other way counts as inactive or inconclusive.

Cn1c(SCC(=O)Nc2ccc(Cl)cc2F)nnc1-c1ccco1	aSyn yeast inh 2.82µM
CC(C)CC(COCc1cccc(C(F)(F)F)c1)N1CCN(C(=O)c2cccc(C(F)(F)F)c2)CCC1=O (configuration not stated)	FUS suppressor inconclusive
COCCCNC(=O)Cc1c(C)c2c(cc(C)c3c(C(C)(C)C)coc32)oc1=O	FUS suppressor 32µM
CCc1cccc(NC(=S)N2CCC(c3ccccc3)C2)c1 (configuration not stated)	Abeta rescue inconclusive
Cc1sc2ncnc(NCc3ccco3)c2c1C	none (no result: FUS suppressor)
COc1ccc(CN2C(=O)C(CC(C)C)Nc3ncnc(N4CCN(c5ccccc5)CC4)c32)cc1 (configuration not stated)	FUS suppressor inconclusive
CCCSc1nc(NCc2ccco2)c2c3c(sc2n1)COC(C)(C)C3	TDP43 rescue 20µM, FUS suppressor inconclusive
COc1ccc([N+](=O)[O-])cc1NC(=O)CSCc1ccccc1C	TDP43 rescue 12.6µM (no result: FUS suppressor)
Cn1cnc([N+](=O)[O-])c1NC(C)(C)C	none
Cc1cc(NC(=O)CC23CC4CC(C2)CC(CC(=O)Nc2cc(C)on2)(C4)C3)no1	none
O=C(/C=C/c1cccc(Br)c1)c1ccc2c(c1)OCO2	TDP43 rescue 11µM
O=C(c1ccco1)N1CCN(C(=S)Nc2ccc(F)cc2)CC1	none
COc1cc(CNCc2ccc(Br)cc2)cc(OC)c1	none
Cc1c(C=O)c2ccccn2c1C(=O)c1ccc(Cl)c([N+](=O)[O-])c1	none
Cc1ccc(-c2nn3c(-c4ccc(C)cc4)nnc3c3ccccc23)cc1	none (no result: aSyn yeast inh)
CCCOc1ccc(/C=N\NC(=O)CCc2n[nH]c(=O)[nH]c2=O)cc1OC	none
O=C(CN1CCCc2ccccc21)NCc1ccc2c(c1)OCO2	TDP43 rescue 11µM
O=C(CSc1nccn1-c1ccc(Cl)cc1)Nc1cccc2ccccc12	TDP43 rescue 11.2µM (no result: aSyn yeast inh)
O/N=C\c1ccc(-c2ccccc2)o1	TDP43 rescue 8.91µM (no result: FUS suppressor)
Cn1c(=NN=Cc2ccccc2OCCO)sc2ccccc21	TDP43 rescue 13µM
CCC(C(=O)NCc1cccnc1)c1ccccc1 (configuration not stated)	none
COC(=O)[C@]12C[C@H](CC(=O)NCc3cccc(C(F)(F)F)c3)C(=O)N(Cc3ccc(Cl)cc3Cl)C1=C[C@H](C(C)(C)C)O[C@@H]2C	FUS suppressor 13µM (no result: aSyn yeast inh, TDP43 rescue, Abeta rescue)
O=C(COc1ccc(Br)cc1)Nc1ccccc1N1CCCC1	none
O=C1c2ccccc2C(=O)N1CCc1c(-c2[nH]c3ccccc3c2CCN2C(=O)c3ccccc3C2=O)[nH]c2ccccc12	none
O=C(CN1CCN(C(=O)c2c(F)cccc2F)CC1)Nc1ccccc1C(F)(F)F	TDP43 rescue 16µM
COc1ccc(-c2nc3ccc(Br)cn3c2Cc2cccc(F)c2)cc1OC	TDP43 rescue 14.1µM
COCCNc1ncnc2c1c(-c1ccccc1)cn2-c1cccc(Cl)c1	TDP43 rescue 35.5µM, FUS suppressor inconclusive (no result: aSyn yeast inh)
O=C(Nc1ccc2c(c1)OCCO2)C(c1ccncc1)n1c(=O)c(-c2cc3ccccc3[nH]2)nc2ccccc21 (configuration not stated)	TDP43 rescue 28µM
CC(=O)c1ccccc1OCCn1nnc(-c2ccc(C)cc2)n1	TDP43 rescue 25µM
O=c1c2ccccc2nc(-c2ccccc2)n1Cc1ccc(Cl)cc1	none
O=C(N/N=C/c1cccc(Oc2ccccc2)c1)c1cc[n+]([O-])cc1	none
Fc1cccc(Cc2c(-c3ccco3)nc3c(Cl)cc(C(F)(F)F)cn23)c1	TDP43 rescue 12.6µM
Cc1ccc(C(=O)Nc2ccc3ccccc3c2)cc1	none
